Source: PubChem (several laboratories)
An excerpt weighted towards active compounds, which were near 4.2% of everything screened.
CCHFV vOTU inh: CCHFV vOTU protease inhibitors, primary screen, biochemical, Pep-AMC substrate, fluorescence; inhibition, % at 11.5 µM; 370,000 tested, 0.55% active; in the data active = inhibition above about 30%; also: 0% = vehicle wells with enzyme and 100% = no enzyme wells
FBA Mtb inh: Mtb FBA enzyme inhibitors, primary screen, biochemical, fluorescence, strain H37Rv; Fructose-bisphosphate aldolase (Mycobacterium tuberculosis (strain ATCC 25618 / H37Rv)), …; purified M. tuberculosis FBA, fluorescence read-out; inhibition, % at 1 µM; 360,000 tested, 2.3% active; in the data active = inhibition above about 27%;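 also: 0% = vehicle and 100% = reference inhibitor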
GDH-TPI counter: GDH-TPI coupling enzyme inhibitors, primary screen, artefact control for M. tuberculosis FBA inhibitor project, biochemical, absorbance, full deck | GDH-TPI coupled enzyme counterscreen, NADH absorbance | inhibition, % at 4.8 µM | 360,000 tested, 1.2% active; in the data active = inhibition above about 30%;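 also: 0% = DMSO wells and 100% = wells lacking the enzyme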
Mtb bLac sens: beta-lactam sensitization of Mtb H37Rv, H37Rv. M. tuberculosis H37Rv growth with meropenem, percent inhibition. 330,000 tested, 0.27% active. inhibition, % at 25 µM;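 also: growth measured after seven days incubation then overnight dye step; 0% = bacteria only wells and 100% = bacteria with antibiotic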
RecA intein inh: Mtb RecA intein splicing inhibitors, primary screen, biochemical, fluorescence, HTS | Protein RecA (Mycobacterium tuberculosis (strain ATCC 25618 / H37Rv)), P9WHJ3 | cell-free RecA intein splicing | inhibition, % (no concentration beside the values) | 290,000 tested, 0.75% active; in the data active = inhibition above about 30%; inconclusive = no clear call, values can overlap the other calls;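 also: 0% = vehicle wells and 100% = reference inhibitor control wells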
Target sequence (P9WHJ3 whole entry, looked up): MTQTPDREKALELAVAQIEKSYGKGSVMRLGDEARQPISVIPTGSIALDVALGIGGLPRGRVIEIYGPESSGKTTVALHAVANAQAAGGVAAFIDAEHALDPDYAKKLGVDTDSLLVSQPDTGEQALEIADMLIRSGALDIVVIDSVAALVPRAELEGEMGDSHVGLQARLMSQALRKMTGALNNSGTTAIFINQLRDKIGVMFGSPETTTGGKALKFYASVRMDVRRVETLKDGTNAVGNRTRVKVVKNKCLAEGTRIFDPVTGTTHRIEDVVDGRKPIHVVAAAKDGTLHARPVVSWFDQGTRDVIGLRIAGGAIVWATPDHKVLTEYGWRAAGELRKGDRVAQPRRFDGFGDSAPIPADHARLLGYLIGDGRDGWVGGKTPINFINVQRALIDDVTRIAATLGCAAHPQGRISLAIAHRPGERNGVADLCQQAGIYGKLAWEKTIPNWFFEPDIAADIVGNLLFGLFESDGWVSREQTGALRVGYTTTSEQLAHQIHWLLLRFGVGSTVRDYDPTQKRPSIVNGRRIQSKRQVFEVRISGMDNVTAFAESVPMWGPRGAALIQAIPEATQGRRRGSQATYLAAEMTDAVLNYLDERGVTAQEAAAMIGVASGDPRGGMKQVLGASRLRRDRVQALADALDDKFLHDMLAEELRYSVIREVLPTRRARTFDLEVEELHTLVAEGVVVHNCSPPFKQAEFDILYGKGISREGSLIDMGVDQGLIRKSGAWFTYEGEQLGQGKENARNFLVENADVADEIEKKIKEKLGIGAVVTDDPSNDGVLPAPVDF
GFP chromo cs: counter-screen: blocks GFP chromophore formation, dose response, counter-screen, biochemical, fluorescence, homogeneous; EC50, µM; 2,100 tested, 83% active; shares compounds with RecA intein inh; AID 434968, 2010; cell-free GFP chromophore formation
* hit, by the source's call; ? = inconclusive; . = no result given. Unless noted, no rule for the calls is given here.

SMILES	CCHFV vOTU inh	FBA Mtb inh	GDH-TPI counter	Mtb bLac sens	RecA intein inh	GFP chromo cs
Cn1nc(-c2ccc(Cl)cc2)c2cc(C(=O)N3CCN(C(=O)c4ccco4)CC3)sc21	-4	1	13	6	.	.
O=C1C(Cl)=C(NS(=O)(=O)c2ccc([N+](=O)[O-])cc2)C(=O)c2ccccc21	18	-14	21	0	73*	3.6*
CC(=O)OCCCN1CCC2(CCC(c3ccccc3)CC2)C1=O (stereo not given)	-5	.	.	.	.	.
CCc1ccc(NC(=O)c2nc(S(=O)(=O)Cc3ccccc3)ncc2Cl)cc1	14	-7	2	-5	39*	2.2*
CCCCCc1cc(=O)oc2c(C(CCN3CCCC(C)C3)c3ccc(OC)cc3)c(OC)cc(OC)c12 (stereo not given)	4	7	0	100	37*	18*
Cc1cc(=O)n(CCCc2ccccc2)[nH]1	3	4	13	-12	92*	8*
COc1cc(OC)c(C(=O)/C=C/c2ccc(OCc3ccccc3)c(OC)c2)c(OC)c1	15	0	17	85	4	.
COC(=O)Cc1[nH]nc2c1C(c1c[nH]c3ccccc13)C(C#N)=C(N)O2 (stereo not given)	-9	0	-3	6	86*	>38
O=S(=O)(N[C@H]1C[C@@H](NS(=O)(=O)OCC(Cl)(Cl)Cl)C2CCCCC21)OCC(Cl)(Cl)Cl (stereo not given in full)	3	1	-13	-2	32*	>38
N#C[C@H]1[C@H](c2ccccc2)[C@](C#N)(C(=O)c2ccccc2)[C@@H]2C=Cc3ccccc3N21	.	.	.	.	53*	23*
Cc1ccc(NC2=C/C(=N\S(=O)(=O)c3cccs3)c3ccccc3C2=O)c(C)c1	.	5	20	100	41*	0.31*
CCN1CCCCC(NC(=O)c2ccc(F)cc2)C1=O (stereo not given)	0	.	.	.	.	.
CN(C)CCSc1nnc2[nH]c3ccccc3c2n1	3	3	15	-5	32*	9.4*
Cc1onc(-c2ccccc2)c1C(=O)n1nnc2ccccc21	-1	0	0	1	31*	35*
CC(C)(C)c1ccc(-c2nnc(SCC(=O)Nc3ccc4c(c3)OCCO4)n2-c2ccc(Cl)cc2)cc1	16	.	.	.	.	.
O=C(CCl)c1cc2c3c(c1)CC(=O)N3CCC2	8	-10	2	99	44*	39*
Cc1ccc(CN2C(C(=O)NC3CCCC3)CSCCS2(=O)=O)cc1 (stereo not given)	-6	.	.	.	.	.
Cc1ccc(NC(=O)c2nc(S(=O)(=O)Cc3ccccc3C)ncc2Cl)cc1C	25	1	3	20	39*	1.3*
COC(=O)CCS(=O)(=O)c1nc(-c2ccccc2)cc(C(F)(F)F)n1	.	5	-3	99	67*	11*
Cc1noc2ncnc(Sc3ccccc3Cl)c12	0	2	-8	100	45*	38*
NC(=O)[C@@H]1CCCN1C(=O)[C@H](CCc1ccccc1)NC(=O)[C@H]1O[C@@H](n2cnc3c(N)ncnc32)[C@H](O)[C@@H]1O	1	.	.	.	.	.
CCOC(=O)[C@@]12CCCC=C1N(CCc1ccc(Cl)cc1)C(=O)[C@H]2CC(=O)NCc1ccc(OC)c(OC)c1	2	.	.	.	.	.
COc1ccc2[nH]c3c(c2c1)CCN[C@]31C(=O)N(C)c2ccccc21	-5	.	.	.	.	.
CCOC(=O)CCS(=O)(=O)c1nc(-c2ccccc2)cc(C(F)(F)F)n1	.	-1	4	100	78*	7.2*
CCOC(=O)[C@@]12CCCC=C1N(CCc1ccc(Cl)cc1)C(=O)[C@H]2CC(=O)NCCCCc1ccccc1	15	.	.	.	.	.
SMILES	CCHFV vOTU inh	FBA Mtb inh	GDH-TPI counter	Mtb bLac sens	RecA intein inh	GFP chromo cs
CC(=O)N1C[C@@H](c2c[nH]c3ccccc23)C=C[C@H]1C(=O)NS(=O)(=O)c1ccc(C)cc1	-2	.	.	.	.	.
Cc1ccc(NC(=O)Nc2nnc(CSCCOc3ccc(Cl)cc3)s2)cc1	2	3	0	-9	1	.
CCN(CC)C(=O)c1ccc2c(c1[N+](=O)[O-])C(=O)c1ccccc1C2=O	.	.	.	-8	42*	>38
CCCCCCCCNC(=O)/C(C#N)=C/c1ccccc1[N+](=O)[O-]	13	-3	11	6	42*	12*
Cn1c(=O)c2cc(NC(=S)NC3CCCCC3)ccc2n1C/C=C/c1ccccc1	-6	9	10	.	.	.
CS(=O)(=O)C1=NSC2=NC(=O)/C(=C\c3ccc(OC(=O)c4ccco4)cc3)C(=N)N21	.	.	.	92	35*	>38
C/C(CC(=O)Nc1cc(C)ccn1)=N\NC(=O)c1cccc(F)c1	10	5	12	-4	43*	33*
CN(CCc1cnn(C)c1)C(=O)C1CCC(=O)N(CC2CCCCC2)C1 (stereo not given)	-4	-1	10	-4	46*	>38
CN1CCN(C(c2ccc(C(F)(F)F)cc2)c2cc(Cl)c3cccnc3c2O)CC1 (stereo not given)	7	.	.	-4	44*	18*
CCCCCN1N=C(C)CC1=O	-1	1	-6	12	79*	13*
COc1ccc(NC(=O)Nc2c(O)ccc3ccccc23)cc1	-2	9	15	6	59*	15*
C=CCN=C1NC(c2cccc(C(F)(F)F)c2)C(C(=O)OC)=C(C)N1Cc1ccccc1C(F)(F)F (stereo not given)	15	.	.	.	.	.
COC(=O)C1CN(Cc2cn(Cc3ccccc3)nn2)CCS(=O)(=O)N1Cc1ccccc1 (stereo not given)	-6	.	.	.	.	.
O=C1c2ccccc2C(=O)c2c1ncn2-c1ccccc1	24	-1	5	-6	37*	>38
Cc1ccccc1C(=O)NNC(=S)NC(=O)COc1ccccc1	8	1	0	5	40*	31*
COc1cccc(-c2nnc(SCC(=O)Nc3cccc4ccccc34)n2Cc2ccco2)c1	8	.	.	.	.	.
CC(=O)Nc1sc(N/N=C/c2ccccc2)nc1-c1ccc(C)cc1	-2	1	6	1	.	.
CNc1nc(-c2ccc3c(c2)CCN3C(=O)c2ccc(F)cc2)cs1	3	6	6	.	.	.
Cc1cc(C)cc(N(CC(=O)NC2CCC(C)CC2)S(=O)(=O)c2ccc(C)c(C)c2)c1 (stereo not given)	20	.	.	.	.	.
Cn1c(-[n+]2c(-c3ccccc3)cc(-c3ccccc3)cc2-c2ccccc2)nc2c([N+](=O)[O-])cccc21	0	-4	25	56	33*	30*
COC(=O)Cc1[nH]nc2c1C(c1ccc(O)c(OC)c1)C(C#N)=C(N)O2 (stereo not given)	-13	-3	13	-3	77*	31*
O=C1c2ccccc2OC2(C=Cc3ccccc3O2)N1Cc1ccccc1 (stereo not given)	-4	-1	1	39	32*	>38
CCCCc1c(-c2ccccc2OC)ncn1C(C)c1ccccc1 (stereo not given)	10	.	.	.	.	.
